The values that follow come from PubChem BioAssay (NCATS).

Molecules are shown by their SMILES. Records with an inconclusive call do not appear. A number with no mark means an inactive call. The call rests on the fitted dose curve; in most records, active means well fitted inhibition curve with a large enough effect; inconclusive means small, poorly fitted or top-dose-only effect; inactive means flat fitted curve, though single readings scatter.

This test has as its target Aldehyde dehydrogenase, mitochondrial (Homo sapiens) (UniProt P05091). Description: qHTS for Inhibitors of the Aldehyde Dehydrogenase Family (ALDH2) Primary screen (AID 2061308).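 Further: plate controls were vehicle for no effect and reference inhibitor for full effect; nearly all actives have a fitted effect of over 55% in size.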 The settings on record: ALDH2 enzyme inhibition qHTS, 1536-well; series mostly up to 56 µM; activity change, negative = inhibition: at the top concentration.
Regarding `c1ccc(CNCc2nnc(-c3cc4ccccc4[nH]3)s2)cc1`, the “activity change, negative = inhibition” value was 1.1%.

Take `CS(=O)(=O)c1ccc(-c2csc(N3CCC(C(N)=O)CC3)n2)cc1`: the “activity change, negative = inhibition” value was 4.24%.

As for `Brc1cnc2nc(SCc3ccccn3)[nH]c2c1`, the “activity change, negative = inhibition” value was -12.8%.

Regarding `O=C(Nc1nnc(-c2ccco2)o1)c1ccncc1`, the “activity change, negative = inhibition” value is 16%.

Regarding `O=S(=O)(c1c(F)cccc1F)C1CCN(S(=O)(=O)c2ccc3c(c2)OCCO3)CC1`, the “activity change, negative = inhibition” value is 7.5%.

Take `CCOc1ccc(CCN(C)C(=O)c2cc3sccc3n2Cc2ccccc2)cc1OCC`: the “activity change, negative = inhibition” value was -12.8%.

With `O=C(Nc1ccc2sccc2c1)Nc1nnc(-c2cccnc2)s1`, the “activity change, negative = inhibition” value was 5.56%.

In the case of `Cc1ccccc1NS(=O)(=O)c1ccc2c(c1)CCC(=O)N2`, the “activity change, negative = inhibition” value was -1.72%.

For the molecule `CCN(CC)CCCC(C)n1c(-c2ccccc2)nc2c(NCc3ccccc3)nc(C)nc21` (stereo not given), the “activity change, negative = inhibition” value was 3.48%.

As for `COc1ccc(C(=O)O)cc1COc1ccc(NC(C)=O)cc1`, the “activity change, negative = inhibition” value was -2.9%.

`COc1ccc(C2c3c(ncn(Cc4ccccc4)c3=N)Oc3ccc4ccccc4c32)cc1OC` (stereo not given): the “activity change, negative = inhibition” value is 15.1%.

As to `Fc1cc(Nc2nc(-c3ccncc3)nc3ccccc23)ccc1OCC(F)(F)F`, the “activity change, negative = inhibition” value is 19.7%.

`CO[C@H]1C[C@@H]2CC[C@@H](C)[C@@](O)(O2)C(=O)C(=O)N2CCCC[C@H]2C(=O)O[C@H]([C@H](C)C[C@@H]2CC[C@@H](OC(=O)C(C)(CO)CO)[C@H](OC)C2)CC(=O)[C@H](C)/C=C(\C)[C@@H](O)[C@@H](OC)C(=O)[C@H](C)C[C@H](C)/C=C/C=C/C=C/1C`: the “activity change, negative = inhibition” value is 0.175%.

`Cc1ccc(S(=O)(=O)Nc2ccccc2N2CCCCC2)s1`: the “activity change, negative = inhibition” value was 0.927%.

`O=[S+]([O-])(c1c(F)cccc1F)N1CCN([S+](=O)([O-])c2csc3ccccc23)CC1`: the “activity change, negative = inhibition” value was 2.65%.

Turning to `Cc1c(P(=S)(c2ccccc2)c2ccccc2)[n+]2ccccc2n1CCCCCc1ccccc1`, the “activity change, negative = inhibition” value was 19%.

For the molecule `COc1ccc(NC(=O)c2cnn3c(C)cc(C)nc23)cc1F`, the “activity change, negative = inhibition” value is 4.14%.

For the molecule `COc1ccc(C2=Nn3c(nnc3-c3ccccc3Cl)SC2)cc1OC1CCCC1`, the “activity change, negative = inhibition” value is -6.42%.

Regarding `Fc1cnc(-c2ccccc2C(F)F)nc1NCC1CCN(c2cnccn2)C1` (stereo not given), the “activity change, negative = inhibition” value was -6.05%.

As for `COc1ccc(Cn2ncc3c4sc(C)cc4n(C)c3c2=O)cc1F`, the “activity change, negative = inhibition” value is 4.95%.

As to `Cc1nc(N2CCOCC2)c2nc(-c3ccccc3)n(CCN3CCOCC3)c2n1`, the “activity change, negative = inhibition” value is 7.07%.

`Fc1ccc(-c2c(P(=S)(c3ccccc3)c3ccccc3)n3ccccc3[n+]2C/C=C/c2ccccc2)cc1`: the “activity change, negative = inhibition” value is 3.39%.

Consider `COc1cccc(-c2nnc3n2N=C(c2cc(OC)ccc2OC)CS3)c1`, for which the “activity change, negative = inhibition” value is 14.8%.

For `CNc1cc2c(cc1S(=O)(=O)Nc1ccc(C)c(C)c1)CCC(=O)N2`, the “activity change, negative = inhibition” value is 9.98%.

In the case of `CCCCNC(=S)NCCCc1cnc[nH]1`, the “activity change, negative = inhibition” value is 4.75%.

As for `C=CC1C(OC2OC(CO)C(O)C(O)C2O)OC=C2C(=O)N3C(C(=O)O)Cc4c([nH]c5ccccc45)C3CC21` (stereo not given), the “activity change, negative = inhibition” value is -15.2% [at 28 µM].

With `CCN(CC)CCCn1c(-c2ccccc2)nc2c(NCCOC)nc(C)nc21`, the “activity change, negative = inhibition” value is 7.75%.

For `CS(=O)(=O)c1ccc(C(=O)OCC(=O)N2CCN(CCC3CCCCC3)CC2)cc1[N+](=O)[O-]`, the “activity change, negative = inhibition” value is -6.17%.

In the case of `CNc1nnc(-c2cccc3ccccc23)o1`, the “activity change, negative = inhibition” value is 7.49%.

For the molecule `O=c1c2ccccc2nc(-c2ccccc2O)n1Cc1ccccc1`, the “activity change, negative = inhibition” value is -10.3%.

In the case of `CC(=O)O[C@@]1(C)[C@@H]2CC(=C(C)C)C(=O)C[C@@]2(C)CC[C@H]1OC(=O)C1(C)OC1C` (stereo not given in full), the “activity change, negative = inhibition” value is -3.86%.

On to `CC(=O)Nc1sc2c(c1C(=O)c1ccccc1)CCN(C(C)C)C2`, for which the “activity change, negative = inhibition” value is -0.286%.

As to `Fc1cccc(CNc2ncnc3ccc(-c4cccnc4)cc23)c1`, the “activity change, negative = inhibition” value was 0.67%.

As to `O=c1c2ccc(F)cc2nc2sc(Nc3ccc4c(c3)CCC4)nn12`, the “activity change, negative = inhibition” value is -15.5%.

Regarding `O=C1CCCC2=C1C(c1[nH]ncc1Cl)N=C(Nc1nc3ccccc3s1)N2` (stereo not given), the “activity change, negative = inhibition” value was 7.96%.

As for `O=S1(=O)N=C(Oc2ccccc2C(F)(F)F)c2ccccc21`, the “activity change, negative = inhibition” value was -6.74%.

With `S=C(Nc1ccc(Cl)c(Cl)c1)Nc1nnc(-c2ccncc2)s1`, the “activity change, negative = inhibition” value is -1.06%.

`COc1ccc(S(=O)(=O)NC2CCN(C#N)CC2)cc1`: the “activity change, negative = inhibition” value is 12%.

Regarding `O=C(NCc1ccc(Cl)c(Cl)c1)Nc1nnc(-c2ccncc2)s1`, the “activity change, negative = inhibition” value was 10.1%.

For `Cc1cccc(-c2ccc3ncnc(N(C)Cc4ccco4)c3c2)c1`, the “activity change, negative = inhibition” value was 4.14%.
